Drawing on PubChem BioAssay (NCI), this text covers growth for eight compounds.

Among the test systems are NCI-H23 lung; NCI-H226 lung; NCI-H322M lung; HOP-62 NSCLC; NCI-H460 lung; 786-0 renal; DU-145 prostate; MDA-MB-231 breast; SF-268 CNS; SF-539 CNS; M14 melanoma; SNB-19 CNS; U251 CNS; SN12C renal; UO-31 renal; SK-OV-3 ovarian; MDA-MB-435 melanoma; SW-620 colon; HCT-116 colon; KM12 colon.
What all share (assay): NCI-60 one-dose screen, 48 h (100 = growth as untreated, 0 = no growth, -100 = all killed)
Common to all, as to conditions: 10 µM unless noted

The structures appear in SMILES notation. This is part of a sample that, as a whole, favours compounds with a hit. Of some 83,000 tested, about 20% had one in any assay.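 Results are percent growth after 48 hours of single-concentration exposure. 100 means growth as in untreated cells, lower positive values show inhibition; negative values down to -100 show cell death.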 Values without a mark were called inactive. Activity calls are given as the source filed them. Rule for the calls: active = growth percent below 10; inactive = the rest.

As for `CC(=O)N(C)C1=Nc2ccc(Cl)cc2C(c2ccccc2)=[N+]([O-])C1`, the growth in the assay on NCI-H23 lung is 101%; with NCI-H226 lung, 105%; in the assay on NCI-H322M lung, 82.6%; in the assay with HOP-62 NSCLC it was 96.3%; with NCI-H460 lung, 111%; in the assay on 786-0 renal, 110%. Also, the growth in the assay on DU-145 prostate was 115%; with MDA-MB-231 breast, 109%; in the assay on SF-268 CNS, 105%; in the assay with SF-539 CNS, 104%; in the assay on M14 melanoma it was 114%; in the assay on SNB-19 CNS, 96.3%. For the same compound, the growth is 111% with U251 CNS; 97.2% in the assay with SN12C renal; 80.7% in the assay with UO-31 renal; 102% in the assay on SK-OV-3 ovarian; 111% in the assay on MDA-MB-435 melanoma; 107% with SW-620 colon. Moreover, the results for the growth with HCT-116 colon and in the assay on KM12 colon were 99.3% and 107%, respectively.

`OC1(c2ccccc2F)c2ccccc2C2=NCCN21` (stereo not given): the growth with NCI-H23 lung was 86.7%; in the assay with NCI-H226 lung, 84.8%; in the assay on NCI-H322M lung, 97.2%; in the assay on HOP-62 NSCLC, 84.9%; with NCI-H460 lung, 118%; in the assay with 786-0 renal, 96.6%. Also, the growth was 113% in the assay on DU-145 prostate; 109% in the assay with MDA-MB-231 breast; 116% in the assay with SF-268 CNS; 100% with SF-539 CNS; 107% with M14 melanoma; 108% in the assay on SNB-19 CNS. Further, the growth with U251 CNS was 104%; with SN12C renal it was 101%; in the assay with UO-31 renal, 84.2%; in the assay with SK-OV-3 ovarian, 105%; in the assay with MDA-MB-435 melanoma, 110%; with SW-620 colon, 96.8%. The growth is 93.3% with HCT-116 colon and 105% in the assay on KM12 colon.

In the case of `COc1ccccc1N1CCN(CCc2c[nH]c3cc4c(cc23)OCO4)CC1`, the growth in the assay on NCI-H23 lung is 71.9%; in the assay on NCI-H226 lung it was 79.3%; in the assay with NCI-H322M lung, 72.1%; with HOP-62 NSCLC, 63.2%; in the assay on NCI-H460 lung, 51.6%; with 786-0 renal, 79%. The growth is 103% with DU-145 prostate; 79.8% with MDA-MB-231 breast; 91.6% with SF-268 CNS; 77.8% in the assay with SF-539 CNS; 68.9% in the assay on M14 melanoma; 79.6% in the assay with SNB-19 CNS. The growth with U251 CNS is 85.4%; with SN12C renal, 68.4%; in the assay with UO-31 renal, 33.2%; in the assay on SK-OV-3 ovarian it was 104%; in the assay with MDA-MB-435 melanoma it was 78%; in the assay on SW-620 colon, 88.6%. The growth was 42.5% with HCT-116 colon and 84% with KM12 colon.

On to `Oc1ccc(O)c2c1C1(Cl)C(Cl)=C(Cl)C2(Cl)C1(Cl)Cl`, for which the growth with NCI-H23 lung was 59.3%; in the assay on NCI-H226 lung, 59%; in the assay on NCI-H322M lung, 33.1%; with HOP-62 NSCLC, 47.4%; with NCI-H460 lung it was 55.3%; with 786-0 renal, 69.1%. Besides, the growth was 63.2% in the assay on DU-145 prostate; 41.3% in the assay on MDA-MB-231 breast; 44.7% with SF-268 CNS; 68.2% with SF-539 CNS; 32.6% with M14 melanoma; 64.9% in the assay with SNB-19 CNS. Further, the growth in the assay with U251 CNS was 51.6%; in the assay with SN12C renal, 56.4%; in the assay with UO-31 renal, 44.2%; with SK-OV-3 ovarian it was 66.9%; in the assay on MDA-MB-435 melanoma, -3.33% (active); in the assay on SW-620 colon, 56.9%. Further, the growth is 28.4% in the assay with HCT-116 colon and 34.6% in the assay on KM12 colon.

Take `COC(=O)C[Se]C(=O)c1ccccc1OC(C)=O`: the growth with NCI-H23 lung is 76.2%; in the assay with NCI-H226 lung, 56.3%; in the assay on NCI-H322M lung it was 77.5%; in the assay on HOP-62 NSCLC, 32.7%; in the assay on NCI-H460 lung, 76.5%; with 786-0 renal, 89.8%. Further, the growth is 61.8% with DU-145 prostate; 71.3% in the assay on MDA-MB-231 breast; 72.3% in the assay on SF-268 CNS; 75.1% in the assay with SF-539 CNS; 49.3% in the assay with M14 melanoma; 83.9% in the assay on SNB-19 CNS. Moreover, the growth in the assay with U251 CNS was 66.3%; in the assay with SN12C renal, 93.2%; in the assay with UO-31 renal, 35.7%; in the assay with SK-OV-3 ovarian it was 221%; in the assay with MDA-MB-435 melanoma, 87.9%; in the assay with SW-620 colon, 97.8%. Also, the figures for the growth in the assay on HCT-116 colon and in the assay with KM12 colon were 10.9% and 22.1%, respectively.

Regarding `O=C(/C=C/c1ccccc1)N[C@@H](CO)Cc1cnc[nH]1`, the growth is 113% in the assay with NCI-H23 lung; 94% with NCI-H226 lung; 101% in the assay with NCI-H322M lung; 101% in the assay with HOP-62 NSCLC; 105% with NCI-H460 lung; 103% in the assay on 786-0 renal. Also, the growth with DU-145 prostate is 114%; with MDA-MB-231 breast, 98.9%; in the assay on SF-268 CNS, 101%; in the assay with SF-539 CNS, 95.6%; with M14 melanoma it was 105%; in the assay with SNB-19 CNS it was 103%. Moreover, the growth in the assay with U251 CNS was 101%; in the assay with SN12C renal, 105%; in the assay with UO-31 renal it was 98.2%; with SK-OV-3 ovarian, 113%; in the assay with MDA-MB-435 melanoma, 113%; in the assay with SW-620 colon, 106%. Moreover, the figures for the growth in the assay on HCT-116 colon and with KM12 colon were 109% and 105%, respectively.

In the case of `O=C(NCCNC(=O)c1ccc([As](O)O)cc1)c1ccc([As](O)O)cc1`, the growth is 93% in the assay with NCI-H23 lung; 109% with NCI-H226 lung; 102% in the assay on NCI-H322M lung; 105% in the assay on HOP-62 NSCLC; 99.7% with NCI-H460 lung; 114% in the assay with 786-0 renal. Further, the growth in the assay with DU-145 prostate was 103%; with MDA-MB-231 breast it was 106%; in the assay on SF-268 CNS, 103%; in the assay with SF-539 CNS, 102%; in the assay with M14 melanoma it was 99.1%; with SNB-19 CNS, 106%. Besides, the growth is 103% in the assay with U251 CNS; 113% in the assay with SN12C renal; 96.8% in the assay on UO-31 renal; 104% in the assay with SK-OV-3 ovarian; 104% in the assay with MDA-MB-435 melanoma; 94.7% with SW-620 colon. In addition, the growth is 101% with HCT-116 colon and 99.8% in the assay with KM12 colon.

As for `CC(CC(C#N)(c1ccccc1)c1ccccc1)N1CCOCC1` (stereo not given), the growth in the assay on NCI-H23 lung was 106%; in the assay on NCI-H226 lung, 112%; in the assay with NCI-H322M lung it was 107%; in the assay on HOP-62 NSCLC, 97.6%; in the assay with NCI-H460 lung, 112%; in the assay on 786-0 renal it was 112%. Moreover, the growth in the assay on DU-145 prostate was 105%; in the assay on MDA-MB-231 breast it was 94.4%; with SF-268 CNS it was 101%; in the assay with SF-539 CNS, 101%; in the assay with M14 melanoma it was 114%; in the assay with SNB-19 CNS, 92.2%. The growth is 99.2% with U251 CNS; 93.5% with SN12C renal; 74.6% with UO-31 renal; 109% in the assay on SK-OV-3 ovarian; 118% in the assay with MDA-MB-435 melanoma; 106% with SW-620 colon. Further, the growth in the assay on HCT-116 colon is 106%; in the assay on KM12 colon it was 104%.
